# Measurements taken from the supplement of paper PMC8728848.
# The entries come from a sample that favours the strongest signals as a whole.
# B1: LICBM33A (Lactococcus lactis), Q9CE94 (protein)
# chain: MKKLLTGLLVAAGLLSVSLLIKTDTVSAHGYVQSPPARGYQGQLDSQSLGWTAAFNIYGNVISNPQSLEAPKGFPECGPADGRIASANGGLGQIGDFVLDNQTSSRWKKTSISTGSNIFTWKYTAPHKTTKWHYYMTKTGWDQNAPLKHSELELIGTINHDGSPATNNLSHTINIPTDRSGYHIVLAVWDVADTSNAFYNVIDINVNNKNASSQVFGPFL
# Assays:
# Experiment in all cases: glycan array binding signal (z-score within array); higher = stronger binding
# Details in all cases: glycan notation: IUPAC condensed, linker removed
# [1] = molecular target: Glc(b1-4)Glc
# How it was run: (§1)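 From the Consortium for Functional Glycomics database, 3228 arrays were curated, keeping only those whose protein sequence was available. Binding is given as a within-array Z-score averaged across arrays sharing a protein sequence and across linkers. Negative Z-scores can be read as non-binding.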
# [2] = molecular target: GlcNAc(a1-4)Gal(b1-4)GlcNAc(b1-3)Gal(b1-4)GlcNAc
# How it was run: as §1
# [3] = molecular target: GlcNAc(a1-4)Gal(b1-4)GlcNAc(b1-3)Gal(b1-4)GlcNAc(b1-3)Gal(b1-4)GlcNAc
# How it was run: as §1
# [4] = molecular target: GlcNAc(b1-3)Gal(b1-4)GlcNAc(b1-3)Gal(b1-4)GlcNAc(b1-2)Man(a1-3)[GlcNAc(b1-3)Gal(b1-4)GlcNAc(b1-3)Gal(b1-4)GlcNAc(b1-2)Man(a1-6)]Man(b1-4)GlcNAc(b1-4)[Fuc(a1-6)]GlcNAc
# How it was run: as §1
# [5] = molecular target: GlcNAc(b1-3)Gal(b1-4)GlcNAc(b1-3)Gal(b1-4)GlcNAc(b1-3)Gal(b1-4)GlcNAc(b1-3)Gal(b1-4)GlcNAc(b1-2)Man(a1-3)[GlcNAc(b1-3)Gal(b1-4)GlcNAc(b1-3)Gal(b1-4)GlcNAc(b1-3)Gal(b1-4)GlcNAc(b1-3)Gal(b1-4)GlcNAc(b1-2)Man(a1-6)]Man(b1-4)GlcNAc(b1-4)GlcNAc
# How it was run: as §1
# [6] = molecular target: GlcNAc(b1-3)Man
# How it was run: as §1
# [7] = molecular target: GlcNAc(b1-6)Gal(b1-4)GlcNAc
# How it was run: as §1
# [8] = molecular target: Kdn(a2-3)Gal(b1-4)Glc
# How it was run: as §1
# [9] = molecular target: Kdn(a2-3)Gal(b1-4)GlcNAc
# How it was run: as §1
# [10] = molecular target: Man(a1-3)[Man(a1-6)]Man(b1-4)GlcNAc(b1-4)GlcNAc
# How it was run: as §1
# [11] = molecular target: Man(b1-4)GlcNAc
# How it was run: as §1
# [12] = molecular target: Neu5Ac(a2-3)Gal
# How it was run: as §1
# [13] = molecular target: Neu5Ac(a2-3)Gal(b1-3)[Fuc(a1-4)]GlcNAc
# How it was run: as §1
# [14] = molecular target: Neu5Ac(a2-3)Gal(b1-3)[Fuc(a1-4)]GlcNAc(b1-3)Gal(b1-3)[Fuc(a1-4)]GlcNAc
# How it was run: as §1
# [15] = molecular target: Neu5Ac(a2-3)Gal(b1-3)[GlcNAc(b1-6)]GalNAc
# How it was run: as §1
# [16] = molecular target: Neu5Ac(a2-3)Gal(b1-4)GlcNAc
# How it was run: as §1
# [17] = molecular target: Neu5Ac(a2-3)Gal(b1-4)GlcNAc(b1-6)[Neu5Ac(a2-3)Gal(b1-3)]GalNAc
# How it was run: as §1
# [18] = molecular target: Neu5Ac(a2-6)Gal(b1-4)GlcNAc(b1-2)Man(a1-3)[Neu5Ac(a2-6)Gal(b1-4)GlcNAc(b1-2)Man(a1-6)]Man(b1-4)GlcNAc(b1-4)[Fuc(a1-6)]GlcNAc
# How it was run: as §1
# [19] = molecular target: Neu5Ac(a2-6)Gal(b1-4)GlcNAc(b1-2)Man(a1-6)[GlcNAc(b1-2)Man(a1-3)]Man(b1-4)GlcNAc(b1-4)GlcNAc
# How it was run: as §1
# [20] = molecular target: Neu5Ac(a2-6)Gal(b1-4)GlcNAc(b1-3)Gal(b1-4)GlcNAc(b1-2)Man(a1-3)[Neu5Ac(a2-6)Gal(b1-4)GlcNAc(b1-3)Gal(b1-4)GlcNAc(b1-2)Man(a1-6)]GalNAc
# How it was run: as §1
# [21] = molecular target: Neu5Ac(a2-6)Gal(b1-4)GlcNAc(b1-3)Gal(b1-4)GlcNAc(b1-6)[Gal(b1-3)]GalNAc
# How it was run: as §1
# [22] = molecular target: Neu5Ac(a2-8)Neu5Ac(a2-8)Neu5Ac
# How it was run: as §1
# [23] = molecular target: Neu5Ac9Ac(a2-3)Gal(b1-3)GlcNAc
# How it was run: as §1
# [24] = molecular target: Neu5Gc(a2-3)Gal(b1-4)GlcNAc
# How it was run: as §1
# [25] = molecular target: Neu5Gc(a2-6)Gal(b1-4)GlcNAc
# How it was run: as §1
binder,measurement,setting,value
B1,glycan array binding signal (z-score),[1],-0.321
same,glycan array binding signal (z-score),[2],-0.4
same,glycan array binding signal (z-score),[3],-0.457
same,glycan array binding signal (z-score),[4],-0.307
same,glycan array binding signal (z-score),[5],4.98
same,glycan array binding signal (z-score),[6],0.023
same,glycan array binding signal (z-score),[7],-0.043
same,glycan array binding signal (z-score),[8],0.82
same,glycan array binding signal (z-score),[9],-0.667
same,glycan array binding signal (z-score),[10],0.527
same,glycan array binding signal (z-score),[11],-0.147
same,glycan array binding signal (z-score),[12],0.406
same,glycan array binding signal (z-score),[13],3.52
same,glycan array binding signal (z-score),[14],3.37
same,glycan array binding signal (z-score),[15],1.55
same,glycan array binding signal (z-score),[16],0.435
same,glycan array binding signal (z-score),[17],-0.471
same,glycan array binding signal (z-score),[18],4.31
same,glycan array binding signal (z-score),[19],4.26
same,glycan array binding signal (z-score),[20],4.82
same,glycan array binding signal (z-score),[21],-0.512
same,glycan array binding signal (z-score),[22],-0.117
same,glycan array binding signal (z-score),[23],0.017
same,glycan array binding signal (z-score),[24],-0.141
same,glycan array binding signal (z-score),[25],-0.606
